Results from PubChem BioAssay AID1508600 (Functional Genomics Laboratory (NCATS/FGL), 2020).
Hit rate of the full screen: of about 53,000 sequences, about 3,700 (7%) were called active.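 How the source made its calls: active means gene knockdowns whose robust z-score for IL-1 alpha signal is at least 2 or at most -2, so actives lie on both sides; inactive means the rest.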 The sample as a whole holds a higher share of actives than the screen did.

assay: Components of the Cytosolic LPS Sensing Pathway: Gene Identification via Genome-wide siRNA Screen; conditions: RAW264.7 macrophages, IL-1a HTRF, actives lie on both sides, screened at 100 nM (by protocol), cells primed 5 h with Pam3CSK4 first;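 further: robust z of the log signal after scaling to non-targeting control siRNA wells of the plate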
Summary of the method: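 Read-out: IL-1a HTRF on supernatant, divided by plate negative-control median ×100, log-transformed and converted to robust z-score. Cells were RAW264.7 given 100 nM siRNA, Pam3CSK4-primed 5 hours, then LipidA-transfected 24 hour.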

z-score, inactive:
GGACAAAGUGAAUUAUAGCTT against Tmem123 1.12
GGAGAAAGCUGCUCAUGAATT against Caml -0.477
GGUGGUUUUGUUUCUUUUUTT against Tab3 0.643
GCUAGGGAUUUACCUCUUCTT against Gpr65 0.743
GGAUUAUCAGAAGUGUGUCTT against Mrps35 -0.117
GCAGUUGAGACAAUAUGUCTT against Trim31 -1.8
GCAAUGCAAAAGAUGCCCUTT against Chchd7 0.0804
GGGAGAAAAGGGUCAAAAATT against Marco 0.819
GGAAAAUCACUUCAUUCACTT against Ltk 0.893
GGACAAGGCUGCUACUUCATT against Pou6f2 1.74
GCAGUUACUUAUCAUCUGGTT against Inca1 0.00859
GGGAACAUGUUUUACUCUUTT against Zfp521 1.63
CCUCAUGGAUGUUCGUAGATT against P2ry10 0.452
GCACCUAGAUUGAUCAUAGTT against Olfr1183 -0.894
GGGAAACAAAUUGUUUGCATT against Dnaaf4 -0.461
GGGUGCAAACAAAAUGAUGTT against Pgm1 -1.42
CCCAUCUCACUAUUUAAUATT against Lrrc3b -1.23
CGCAACAGAUAGUAAAUAUTT against Ufsp2 -1.21
GGUGCUAUGGAAAAUCAAGTT against Dcaf1 -1.04
GGUGAAAAGAUGCAGGUGATT against Atp1a3 -1.1
GGCUCAAGAAAGUGAAUGATT against Myog -1.14
CGCACUUUGGCUUGUAAUUTT against Smad6 0.327
CCACUAUCCCACCAAUCACTT against Lypd8 -1.03
GCUGUAAUGCUAAUGACAUTT against Gpr22 1.23
CCAUCUCAUCCCACGACACTT against Mrgprx1 -0.334
CGCAUGUUCAUAGGACUGCTT against Olfr1420 0.453
GGCGCACAAUCAAGAUCUUTT against Col4a4 0.385
CCAUCAUGACGGUUCCCUATT against Mrgpra5 -1.43
CCUUUCCAAACACCUAUAATT against Sox6 -1.2
GCAACACCAGAGUAUGUUATT against Cldn34b3 0.794
GGGAUAAGUACUCUGCUAATT against Sorcs3 -0.146
CCAAUCCUCAACCUUGAAUTT against Ddx19a 0.0508
GCCCUUACAUAAUAGCUUGTT against Tacr2 1.56
CGUGAUCCCACAGAUGUAGTT against Csrp3 -0.649
GGGAUUCAGACAUGUGCUGTT against 4930503E14Rik -0.658
GCUGUCACUUUGAAUCCCUTT against Nrg1 -0.988
GGCCAUACGGACCAUGUAUTT against Slc25a19 -1.25
GGUGGACAAGACUAAAACATT against Podxl -0.253
GGCGAUUUCAACUGAAAAUTT against Jakmip1 0.548
GGCAACACGAUGCAGCAGUTT against Fam50a -0.36
GGUUCAAAGGUGAUGGUGUTT against Dab2 0.273
CGUAUACUGUGAUUGAUAUTT against Lcn5 -0.647
GGUUGGCUUGGAAAUGGGATT against Nanos2 1.7
GCAUGAUUACCCAUUUCAATT against Tax1bp1 0.334
GGAAGCUGAUGGCUAUGACTT against Arc -0.943
GCCACAAUGGGCAGUCUUATT against Kcp 0.0139
GCACUUUCAUGGAUAUAAGTT against Rab22a -0.366
CCUGGUGCUAUGGACUAAATT against Tectb -1.15
GGAAUUCAAUCAGUUUGCUTT against Dysf 1.06
GGAACUCCUGACUCUCAGATT against Htra2 -1.19
GCACAAGCGUGGAACACAUTT against Dctn2 0.702
GGAAGAAGAGGAUGAGAUUTT against Clcn6 -1.73
GCCACAACCACCUGAACUUTT against Amigo1 -0.854
GGCGACAGCUAAGUGUUGGTT against Gprc5a -0.0528
CCCUCACAAUGAUCGAUUUTT against Tkt -0.885
GGUGAGGAGGAAAUCCUGCTT against Rdh10 -1.21
GCUUCGGCCUCAGUAUUCATT against Pigb 0.0355
GGACUAUGCUGUCCAGAUCTT against Ntn1 -0.432
GGAAUUCCUCUGUAUGAAATT against Pgr -0.824
GCCAGUUUCCAGUCCUUGUTT against Dppa5a -0.2
GGUGGCAGACAUUUCAACATT against Ifi27 1.54
GCCACUAAGAAUCAGACAUTT against Ryr1 -0.382
GGUUGAAAAUGUUGUCAGGTT against Atpsckmt -0.733
GGCUCUGAAUUAACUCCAGTT against Srpk3 -0.654
GCAGAUUUUGACUAAAGGATT against Sbds -0.747
GGAGCAAGGCUACAUUUUUTT against Itih3 1.36
GCUUGCUGACCUGAAGUGATT against Krt17 0.262
GGAGGUAACGCAUGUUACATT against 4930483J18Rik 0.393
CCAAUCCAAUGAAUGUUUCTT against A330070K13Rik -1.75
CCUAUACCCUGGAAAGGCATT against Pigz 1.59
GGAUAUACAAGCACAAACUTT against Gjc3 0.432
CGAGCUCAGGUGAGAAAUUTT against Pfpl 0.924
CCGAAUUGAAAUCACAAGCTT against Nup43 -1.31
GGUCAACCUAAACCAGCAGTT against Csn1s2a -0.182
GCAGAGCUAGCUGAAUUGCTT against Urb2 -0.156
GCUUAUAUGGCCUGAGAGATT against Tmem199 -0.74
GGACAGCUGGACCUAAAGGTT against Slco4a1 -0.417
GCUGACUCUUAGAUAAAUATT against Seh1l -0.81
GGCUAUCCUCUUUUACCAUTT against Dele1 -0.374
GGCUUCCAUUACCAUGAUGTT against Olfr381 -0.318
GGCAUUCCUCUUGAAUAUUTT against Dck -0.805
GGACAAGUUGUUGGACUACTT against Hltf -1.02
GCUAGUGGUAAGUCAACCATT against Iqsec1 -0.882
GCCUCAGCAUUACCACUAUTT against Pof1b -1.86

z-score, active:
CGUUGCAGUCUAAGCUUGUTT against Rabac1 4.44
GGGUAUUCUGUGUGUUACUTT against Hsd3b1 2.06
GGACCUGUCCAUCUUCAUCTT against Scn1b 3.87
GCUCAACUUGGAAUUGGAGTT against Arhgap29 2.28
GGCACGUGAUAAAGGGUUCTT against Pcdha7 2.56
GCCAUUUCUUAUCAAGUGGTT against Laptm4a -2.63
CCCUCAAGGCUGAUAAACATT against Il17b -2.26
GGCGUAUUCUGGUAUCCAGTT against Celf1 2.08
CGUUCUAUGGAAACUGGAGTT against Acot1 2.42
CCAAAGGGAAGAGUUAUGCTT against Tmem126b 2.34
GGCUAAAUGCCGAUGUACUTT against Gapvd1 2.08
GGCAGCUUCAGGAACCAAUTT against Krt5 -2
GGUCAACGUAAAUUGUUCATT against Plppr5 2.94
GGAAUUCCCAAGAGAAGGATT against Gk -5.27
CGGUAUAGUAGAUACUUAATT against Picalm 2.01
GGUGCACACCAAUGUUCUGTT against Efemp2 2.03
GGUGCAGGCCAUGAUUUACTT against C1qtnf4 2.65
GGGUUUGAGUGCUGUGAAGTT against Ap4s1 -2.66
CCUGUGAAUUCAUCGUUCATT against Vps26c 2.34
GGAUCUGAUCCAGACUUCUTT against Ndrg1 2.05
GGCGAGCUGGACAGAUUUGTT against Nudt6 3.33
CGCAGGUAUACAGGACUGCTT against Rhox8 2.33
CGAUAUCAAGAGUGCAUGATT against Gas6 2.97
GGCCAACUUUUUUCACCCATT against Git1 -2.19
